Experimental data published in PubChem BioAssay AID1159580 (chemical genetic matrix, 2015).
Screen size: about 5,500 compounds; about 2,000 (36%) were called active. About 18% were inconclusive and are not listed. Cut-off read from the data, not from the text of the source: active = normalized growth mostly below about 0.91 (no sharp cut-off); inconclusive = no clear call, values can overlap the other calls; inactive = mostly above about 0.92. The list shows a part of the results.

Experiment: chemical genetic growth profiling, strain panel (AID 1159580);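 note: tested at 20 µM; growth read once vehicle control cultures reached saturation at 30 °C; 1 = growth at the plate median or of vehicle wells; lower values mean less growth of the strain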
Conditions: growth OD

Measured: normalized growth

COC1=C[C@@H]2[C@@H]3Cc4ccc(OC)c(O)c4[C@]2(CCN3C)CC1=O
inactive: S. cerevisiae deletion strains, locus YJR075W, strain HOC1, hits give low values 0.928 | S. cerevisiae deletion strains, locus YKL009W, strain mrt4, hits give low values 0.978 | S. cerevisiae deletion strains, locus YKL068W, hits give low values 0.977 | S. cerevisiae deletion strains, locus YKL085W, strain MDH1 (second series), hits give low values 0.979 | S. cerevisiae deletion strains, locus YKL085W, strain MDH1, hits give low values 0.979 | S. cerevisiae deletion strains, locus YKL160W, strain elf1, hits give low values 0.996 | S. cerevisiae deletion strains, locus YKL190W, strain CNB1, hits give low values 0.977 | S. cerevisiae deletion strains, locus YKR001C, strain vps1, hits give low values 0.992 | S. cerevisiae deletion strains, locus YKR026C, strain gcn3, hits give low values 1 | S. cerevisiae deletion strains, locus YKR091W, strain srl3, hits give low values 0.984 | S. cerevisiae deletion strains, locus YLL001W, strain dnm1, hits give low values 0.997 | S. cerevisiae deletion strains, locus YLL026W, hits give low values 0.982 | S. cerevisiae deletion strains, locus YLL041C, strain sdh2, hits give low values 1 | S. cerevisiae deletion strains, locus YLR027C, strain aat2, hits give low values 1 | S. cerevisiae deletion strains, locus YLR039C, strain RIC1, hits give low values 0.98 | S. cerevisiae deletion strains, locus YLR058C, strain SHM2, hits give low values 0.976 | S. cerevisiae deletion strains, locus YLR102C, strain apc9, hits give low values 0.971 | S. cerevisiae deletion strains, locus YLR113W, strain HOG1, hits give low values 1.01 | S. cerevisiae deletion strains, locus YLR221C, strain rsa3, hits give low values 0.993 | S. cerevisiae deletion strains, locus YLR258W, strain gsy2, hits give low values 0.987 | S. cerevisiae deletion strains, locus YLR262C, strain YPT6 (second series), hits give low values 0.999 | S. cerevisiae deletion strains, locus YLR262C, strain YPT6, hits give low values 0.926 | S. cerevisiae deletion strains, locus YLR268W, strain sec22, hits give low values 0.967 | S. cerevisiae deletion strains, locus YLR320W, strain mms22, hits give low values 1 | S. cerevisiae deletion strains, locus YLR330W, strain CHS5, hits give low values 0.999 | S. cerevisiae deletion strains, locus YLR342W, strain FKS1 (second series), hits give low values 1.03 | S. cerevisiae deletion strains, locus YLR342W, strain FKS1, hits give low values 1 | S. cerevisiae deletion strains, locus YLR357W, strain rsc2, hits give low values 0.943 | S. cerevisiae deletion strains, locus YLR370C, strain arc18, hits give low values 1 | S. cerevisiae deletion strains, locus YLR371W, strain rom2, hits give low values 0.952 | S. cerevisiae deletion strains, locus YLR384C, strain iki3, hits give low values 0.987 | S. cerevisiae deletion strains, locus YLR418C, strain cdc73, hits give low values 0.969 | S. cerevisiae deletion strains, locus YML016C, strain PPZ1, hits give low values 0.979 | S. cerevisiae deletion strains, locus YML032C, strain rad52, hits give low values 0.985 | S. cerevisiae deletion strains, locus YML120C, strain ndi1, hits give low values 1 | S. cerevisiae deletion strains, locus YML124C, strain tub3, hits give low values 0.986 | S. cerevisiae deletion strains, locus YMR058W, strain fet3, hits give low values 1.01 | S. cerevisiae deletion strains, locus YMR078C, strain ctf18, hits give low values 0.977 | S. cerevisiae deletion strains, locus YMR125W, strain sto1, hits give low values 0.975 | S. cerevisiae deletion strains, locus YMR129W, hits give low values 1 | S. cerevisiae deletion strains, locus YMR205C, strain PFK2, hits give low values 0.985 | S. cerevisiae deletion strains, locus YMR231W, strain pep5, hits give low values 0.995 | S. cerevisiae deletion strains, locus YMR263W, strain SAP30, hits give low values 0.962 | S. cerevisiae deletion strains, locus YMR307W, strain GAS1, hits give low values 1.03 | S. cerevisiae deletion strains, locus YNL067W, strain RPL9B, hits give low values 0.988 | S. cerevisiae deletion strains, locus YNL071W, strain lat1, hits give low values 0.996 | S. cerevisiae deletion strains, locus YNL128W, strain TEP1, hits give low values 0.961 | S. cerevisiae deletion strains, locus YNL153C, strain GIM3, hits give low values 0.96 | S. cerevisiae deletion strains, locus YNL183C, strain NPR1, hits give low values 0.959 | S. cerevisiae deletion strains, locus YNL209W, strain ssb2, hits give low values 1.01 | S. cerevisiae deletion strains, locus YNL233W, strain BNI4, hits give low values 0.979 | S. cerevisiae deletion strains, locus YNL248C, strain rpa49, hits give low values 0.978 | S. cerevisiae deletion strains, locus YNL250W, strain rad50, hits give low values 0.981 | S. cerevisiae deletion strains, locus YNL271C, strain bni1, hits give low values 0.988 | S. cerevisiae deletion strains, locus YNL298W, strain CLA4, hits give low values 0.96 | S. cerevisiae deletion strains, locus YNL307C, strain MCK1, hits give low values 0.989 | S. cerevisiae deletion strains, locus YNL322C, strain KRE1 (second series), hits give low values 0.975 | S. cerevisiae deletion strains, locus YNL322C, strain KRE1, hits give low values 0.98 | S. cerevisiae deletion strains, locus YNR049C, strain mso1, hits give low values 1.01 | S. cerevisiae deletion strains, locus YNR052C, strain pop2, hits give low values 0.982 | S. cerevisiae deletion strains, locus YOL006C, strain TOP1, hits give low values 0.942 | S. cerevisiae deletion strains, locus YOL012C, strain htz1 2.19 | S. cerevisiae deletion strains, locus YOL147C, strain pex11, hits give low values 0.992 | S. cerevisiae deletion strains, locus YOR001W, strain rrp6, hits give low values 1.01 | S. cerevisiae deletion strains, locus YOR061W, strain CKA2, hits give low values 0.962 | S. cerevisiae deletion strains, locus YOR069W, strain VPS5, hits give low values 0.987 | S. cerevisiae deletion strains, locus YOR070C, strain gyp1, hits give low values 0.986 | S. cerevisiae deletion strains, locus YOR080W, strain dia2, hits give low values 0.999 | S. cerevisiae deletion strains, locus YOR083W, strain WHI5, hits give low values 0.974 | S. cerevisiae deletion strains, locus YOR106W, strain vam3, hits give low values 0.997 | S. cerevisiae deletion strains, locus YOR136W, strain idh2, hits give low values 0.988 | S. cerevisiae deletion strains, locus YOR144C, strain elg1, hits give low values 0.986 | S. cerevisiae deletion strains, locus YOR184W, strain ser1, hits give low values 0.99 | S. cerevisiae deletion strains, locus YOR231W, strain MKK1, hits give low values 0.998 | S. cerevisiae deletion strains, locus YOR265W, strain rbl2, hits give low values 1.01 | S. cerevisiae deletion strains, locus YOR270C, strain vph1, hits give low values 0.996 | S. cerevisiae deletion strains, locus YOR290C, strain snf2, hits give low values 0.987 | S. cerevisiae deletion strains, locus YOR316C, strain cot1, hits give low values 0.965 | S. cerevisiae deletion strains, locus YPL051W, strain arl3, hits give low values 0.985 | S. cerevisiae deletion strains, locus YPL055C, strain LGE1, hits give low values 0.9 | S. cerevisiae deletion strains, locus YPL078C, strain atp4, hits give low values 0.983 | S. cerevisiae deletion strains, locus YPL106C, strain sse1, hits give low values 0.961 | S. cerevisiae deletion strains, locus YPL240C, strain hsp82, hits give low values 0.985 | S. cerevisiae deletion strains, locus YPL241C, strain CIN2, hits give low values 0.985 | S. cerevisiae deletion strains, locus YPL256C, strain CLN2, hits give low values 1.02 | S. cerevisiae deletion strains, locus YPR119W, strain clb2, hits give low values 0.984 | S. cerevisiae deletion strains, locus YPR141C, strain kar3, hits give low values 0.945 | S. cerevisiae deletion strains, locus YPR163C, strain tif3, hits give low values 0.983 | S. cerevisiae deletion strains, locus YPR167C, strain met16, hits give low values 0.979 | S. cerevisiae deletion strains, strain wtn01, hits give low values 0.992 | S. cerevisiae strains, strain wild type, hits give low values 0.992
